Results published in PubChem BioAssay AID2685 (National Center for Advancing Translational Sciences (NCATS), 2010).
Hit rate of the full screen: of about 320,000 compounds, about 2,100 (0.66%) were called active. Inconclusive results (about 53%) are left out. The call rests on the fitted dose curve; in most records, active means well fitted inhibition curve with a large enough effect in the signal ratio, with a control signal flat (not every such curve was filed as active); inconclusive means small, poorly fitted or top-dose-only effect, or effect the other way, or a change in a side signal; inactive means flat fitted curve, though single readings scatter; the % refers to the signal ratio. This excerpt belongs to a sample that is enriched for actives.

experiment: qHTS Assay for Lipid Storage Modulators in Drosophila S3 Cells; conditions: BODIPY lipid droplet fluorescence, 18-24 h, cells fed with added oleic acid; cell number change: measured here: cell count max response; series mostly up to 46.1 µM; lipid storage change, negative = inhibition: at the top concentration;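 on cell number change: cells counted by Cell Tracker Red CMTPX staining in the red channel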; on lipid storage change, negative = inhibition: on the % scale 0 is the no-effect control and ±100 the full control effect
Outline: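 Laser-scanning cytometry quantifies lipid droplet accumulation (500–530 nm total intensity; droplet/cell object ratio) in oleic acid-fed (400 uM added) Drosophila S3 cells treated with a concentration series. 20 uM Triacsin C defined 100% inhibition.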
Potency means the concentration at half of the fitted maximal effect.

| SMILES | lipid storage change, negative = inhibition | cell number change [%] | Potency | outcome |
| --- | --- | --- | --- | --- |
| COc1ccc(-c2noc(-c3ccccc3C(=O)Nc3cccc(OC)c3)n2)cc1 | 13.9% (inactive) | 2.43 |  |  |
| Cc1cc(C)n(CC(=O)NC2CCCc3c2cnn3-c2ccc(C)c(C)c2)n1 (stereo not drawn) |  | -23 | 16.4 µM (active) |  |
| COc1cccc(CC(=O)Nc2nc3c(s2)C(=O)CC(C)(C)C3)c1 |  |  |  | inactive |
| CCOCC(=O)N1CCCC(C(=O)OCC)C1 (stereo not drawn) |  | -14.8 | 18.4 µM (active) |  |
| CC1CCCN(C(=O)CNC(=O)c2sc3ccccc3c2Cl)C1 (stereo not drawn) | 0.306% [at 0.0737 µM] (inactive) | 11.4 |  |  |
| COc1ccc(/C=N\NC(=O)COc2ccc(Cl)cc2Cl)c(C(=O)O)c1OC | 3.57% (inactive) | 11.7 |  |  |
| COc1ccc(C(CCN(Cc2ccc(OC)c(OC)c2)C(C)=O)c2ccccc2)cc1 (stereo not drawn) | -11.8% (inactive) | -3.52 |  |  |
| O=C1CCCC2(O)C1C(c1cccc(Br)c1)NC(=O)N2Cc1ccccc1 (stereo not drawn) | -9.4% (inactive) | 1.15 |  |  |
| N#CCOc1ccccc1/C=C/c1nc2ccccc2c(=O)[nH]1 |  | 5.41 | 0.82 µM (active) |  |
| CN(CCCCOc1ccc(F)cc1)Cc1ccccc1 | 13.9% (inactive) | 9.09 |  |  |
| Cc1ccc(NC(=O)COC(=O)CCc2ccc(S(=O)(=O)N3CCOCC3)cc2)c(C)c1 | 7.65% (inactive) | 16.8 |  |  |
| COc1ccc(N=Nc2ccc3ccccc3c2)c(O)c1 |  | -14.1 | 4.11 µM (active) |  |
| CN(C)c1ccc(/C=N/NC(=O)c2ccccc2O)o1 | 1.62% (inactive) |  |  |  |
| Cc1cc(C)c(C#N)c(OCC(=O)Nc2ccccc2)n1 | 0.134% (inactive) | 11.6 |  |  |
| Cc1c(NC(=O)C(C)N2CC(C)OC(C)C2)c(=O)n(-c2ccccc2)n1C (stereo not drawn) |  | 11.9 | 7.31 µM (active) |  |
| Cc1nc(N2CCCCC2)c2c(-c3cccs3)csc2n1 | 2.23% (inactive) | 4.97 |  |  |
| Cc1c(OC(C)C(=O)N[C@H](C(=O)O)c2ccccc2)ccc2c3c(c(=O)oc12)CCCC3 (stereo partly drawn) | -14.4% (inactive) | -8.43 |  |  |
| CCOc1ccc(NC(=S)N2C3CCCC2CC(NC(=O)C2CC2)C3)cc1 (stereo not drawn) |  | 11.2 |  | inactive |
| COc1ccc([N+](=O)[O-])cc1NC(=O)CSCc1ccccc1 | 2.02% (inactive) | -5.97 |  |  |
| Cc1oc(-c2ccoc2)nc1CN(Cc1ccccc1)CC1CC1 | 0.435% (inactive) | 1.56 |  |  |
| CCOc1ccc(CCNC(=O)c2cc(C)on2)cc1OCC | 14.1% (inactive) | 4.47 |  |  |
| Cc1ccc(CSc2nnc([C@@H]3CCCN3C(=O)OC(C)(C)C)o2)cc1 | 3.95% (inactive) | 17.7 |  |  |
| O=C(NCc1ccco1)C(c1ccc(F)cc1)N(CC1CCCO1)C(=O)Cn1nnc2ccccc21 (stereo not drawn) |  | -18.6 |  | inactive |
| COC(=O)c1c(NC(=O)c2ccco2)sc2c1CCN(C(C)=O)C2 |  | -25.8 | 7.31 µM (active) |  |
| Cc1ccc2cc(CN(Cc3ccco3)C(=S)NCC3CCCO3)c(=O)[nH]c2c1 (stereo not drawn) | 7.64% (inactive) | 3.25 |  |  |
| Cc1ccc2c(c1)COc1c3ccc(C(=O)N4CCCCC4)cc3nn1-2 | -0.0831% (inactive) | -6.37 |  |  |
| Cc1ccccc1C(=O)NC1CCN(CC(=O)NCc2ccc(F)cc2)CC1 | 0.998% (inactive) | 9.44 |  |  |
| c1ccc(-n2nnnc2Oc2cccc3cccnc23)cc1 |  |  |  | inactive |
